The results in this text go back to PubChem BioAssay (Tox21).

Assay [1] deals with Estrogen receptor beta (Homo sapiens) (UniProt Q92731). Kind of assay: qHTS assay to identify small molecule agonists of the estrogen receptor beta (ER-beta) signaling pathway (AID 1259377; active = well fitted activation curve with a large enough effect in the signal ratio in the repeat runs, not every such curve was filed as active; the % refers to the signal ratio). The gist of the method: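 Agonist mode cell assay in GripTite HEK293T cells expressing an ER-beta fusion that drives beta-lactamase from an Upstream Activator Sequence; 16 hr compound exposure at 37C, then 2 h LiveBLAzer B/G FRET substrate at room temperature, fluorescence read-out.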
(Quantitative high-throughput screening tests each substance at several concentrations.)

Assay [2] shares this target. Kind of assay: qHTS assay to identify small molecule antagonists of the estrogen receptor beta (ER-beta) signaling pathway (AID 1259378; active = well fitted inhibition curve with a large enough effect in the signal ratio in the repeat runs, not every such curve was filed as active; the % refers to the signal ratio; note: potency is the fitted concentration of half-maximal effect). The gist of the method:
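Antagonist mode: compounds added to beta-lactamase reporter HEK293T ER-beta-UAS cells stimulated with E2 (1nM final), 16 hr at 37C. LiveBLAzer B/G FRET substrate, 2 hours room temperature, fluorescence read-out.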

The nature of assay [3]: qHTS assay to identify small molecule agonists of the estrogen receptor beta (ER-beta) signaling pathway - cell viability counter screen (AID 1259380). Note: nearly all actives have a fitted effect of over 30% in size. Note: potency is the fitted concentration of half-maximal effect. The gist of the method: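 Cells used were ER-beta-UAS-bla HEK293T in medium with 2% charcoal-stripped FBS. They were treated for 16 hr at 37C. Viability came from CellTiter-Glo luminescence.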
In assay [4] the target is Androgen receptor (Homo sapiens) (UniProt P10275). Put plainly: qHTS assay to identify small molecule agonists of the androgen receptor (AR) signaling pathway in the presence of an antagonist (AID 1259381; calls by dose curve; note: nearly all actives have a fitted effect of over 15% in size). The method in brief:
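Using human MDA-kb2 cells with an MMTV promoter–luciferase construct (AR and GR response elements), agonist activity is scored under 3.0uM nilutamide (final) co-treatment; 16hr incubation, 37C, luminescence readout via ONE-Glo.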

A short description of assay [5]: qHTS assay to identify small molecule antagonists of the TGF-beta/Smad signaling pathway - cell viability counter screen (AID 1346824). Note: nearly all actives have a fitted effect of over 50% in size. The method in brief: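 Cytotoxicity counter-screen run in the same wells as the beta-lactamase Smad reporter read: CellTiter-Glo luminescence after 30 min at room temperature. HEK 293T SBE-bla cells had 5 hr compound exposure at 37 C with TGF-beta1 (0.25 ng/mL stock).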

The nature of assay [6]: qHTS assay to identify small molecule agonists of the TGF-beta/Smad signaling pathway - cell viability counter screen (AID 1346829). Note: top concentration of the series differs between compounds; nearly all actives have a fitted effect of over 45% in size. The method in brief:
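CellTiter-Glo luminescence readout; SBE-bla HEK 293T cells, overnight plating, compound 5 hr at 37 C/5% CO2, then bla substrate 2 hr RT, then CellTiter-Glo 30 min RT.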

Assay [7] can be described thus: qHTS assay to identify small molecule agonists of the TGF-beta/Smad signaling pathway (AID 1346859; active = well fitted activation curve with a large enough effect in the signal ratio in the repeat runs, not every such curve was filed as active; the % refers to the signal ratio; note: series mostly up to about 77 µM). The method in brief: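 Reporter line: HEK 293T with stably integrated SBE-controlled beta-lactamase. Compound exposure lasts 5 hr at 37 C and 5% CO2; substrate loading follows for 2 hr at room temperature, with emission read at 460 and 530 nm.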
Assay [8] has as its target Thyrotropin-releasing hormone receptor (Homo sapiens) (UniProt P34981). Kind of assay: qHTS assay to identify small molecule antagonists of the thyrotropin-releasing hormone receptor (TRHR) signaling pathway (AID 1346877; active = well fitted inhibition curve with a large enough effect in the repeat runs, not every such curve was filed as active; note: series mostly up to about 51 µM). The method in brief: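 Screening used HEK293 cells engineered with TRHR, with a brief 5 min room-temperature compound exposure preceding addition of TRH to 1 nM. The read-out was kinetic calcium-dye fluorescence, concentration-response from 15 doses in triplicate.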

A short description of assay [9]: qHTS assay to identify small molecule antagonists of the sonic hedgehog signaling (Shh) pathway (AID 1259369; calls by dose curve; note: nearly all actives have a fitted effect of over 45% in size; note: potency is the fitted concentration of half-maximal effect). The gist of the method: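 Conditioned medium drives Shh signalling in 3T3Gli1-Luc cells; compounds in DMSO co-applied, 24hr at 37 C, then luciferase luminescence.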
A short description of assay [10]: qHTS assay to identify small molecule antagonists of the estrogen receptor beta (ER-beta) signaling pathway - cell viability counter screen (AID 1259382). Note: series mostly up to about 92 µM; nearly all actives have a fitted effect of over 55% in size. The gist of the method: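 Agonist-stimulated (1nM E2) ER-beta-UAS-bla HEK293T cells are incubated with library compounds for 16 hr at 37C. Cell viability is then assessed in the reporter-assay wells by adding CellTiter-Glo and reading luminescence after 30 min.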

Assay [11] in a line: qHTS assay to identify small molecule agonists of the estrogen receptor alpha (ER-alpha) signaling pathway in the presence of an antagonist - cell viability counter screen (AID 1259386).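 Note: series mostly up to about 92 µM; cells exposed to compounds for 22 h at 37 °C before the viability read; nearly all actives have a fitted effect of over 30% in size.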 The gist of the method: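 ICI-182,780 at 10.0nM final accompanies the compound titration (15 concentrations, 22hr, 37C) on VM7Luc4E2 cells. The CellTiter-Fluor fluorescence readout runs in the same wells as the luciferase assay.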

The target of assay [12] is Progesterone receptor (Homo sapiens) (UniProt P06401). Kind of assay: qHTS assay to identify small molecule agonists of the progesterone receptor (PR) signaling pathway (AID 1346784; calls by dose curve; note: nearly all actives have a fitted effect of over 30% in size). The gist of the method: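 Cells (PR-UAS-bla HEK 293T, GripTite) were plated in assay medium containing 2% charcoal-stripped FBS and incubated 6 hr. Test compounds in DMSO were added for 16 hr at 37C. FRET substrate was then loaded for 2 hr at room temperature before fluorescence reading.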

The nature of assay [13]: qHTS assay to identify small molecule agonists of the progesterone receptor (PR) signaling pathway - cell viability counter screen (AID 1346799; calls by dose curve; note: nearly all actives have a fitted effect of over 45% in size). The method in brief:
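Cells (PR-UAS-bla HEK293T) are plated at 3,000/well in 2% charcoal-stripped FBS medium, rested 6 hr, dosed and incubated 16 hr at 37C. CellTiter-Glo is then added and luminescence measured after 30 min at room temperature.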

Assay [14] can be described thus: qHTS assay to identify small molecule agonists or antagonists of the thyroid stimulating hormone receptor (TSHR) signaling pathway - wild type cell line counter screen (AID 1259384; calls by dose curve). The gist of the method: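 Counter screen in untransfected Hek293: compounds (15-point titration, triplicate) plus phosphodiesterase inhibitor Ro20-1724 added after 18 h plating; 30 min RT. Intracellular cAMP via competitive d2/cryptate immunoassay, 1 h incubation.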

In assay [15] the target is Thyrotropin receptor (Homo sapiens) (UniProt P16473). Put plainly: qHTS assay to identify small molecule antagonists of the thyroid stimulating hormone receptor (TSHR) signaling pathway (AID 1259385; calls by dose curve; note: nearly all actives have a fitted effect of over 20% in size). The gist of the method: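 Antagonist mode: compound-treated TSHR-expressing HEK293 cells were stimulated with 1.5 ng/mL TSH (final) in presence of Ro20-1724 for 30 min at RT. HTRF cAMP detection after 1 h; each compound tested at 15 concentrations, triplicate.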

Assay [16] deals with Progesterone receptor (Homo sapiens) (UniProt P06401). Kind of assay: qHTS assay to identify small molecule antagonists of the progesterone receptor (PR) signaling pathway (AID 1346795; active = well fitted inhibition curve with a large enough effect in the signal ratio in the repeat runs, not every such curve was filed as active; the % refers to the signal ratio; note: potency is the fitted concentration of half-maximal effect). The gist of the method: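 Antagonist mode: compounds tested against 1 nM (final) promegestone stimulation in HEK293T cells expressing PR-UAS-bla reporter, 16 hr at 37C, 5% CO2; beta-lactamase activity detected via B/G FRET substrate after 2 hr at room temperature.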

Assay [17] can be described thus: qHTS assay to identify small molecule antagonists of the progesterone receptor (PR) signaling pathway - cell viability counter screen (AID 1346798). Note: series mostly up to about 92 µM; nearly all actives have a fitted effect of over 50% in size. The gist of the method:
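Counter screen for cytotoxicity: viability of PR-UAS-bla HEK293T cells was measured with CellTiter-Glo luminescence following 16 hr compound exposure in the presence of R5020.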

Assay [18] addresses Estrogen receptor (Homo sapiens) (UniProt P03372). Kind of assay: qHTS assay to identify small molecule agonists of the estrogen receptor alpha (ER-alpha) signaling pathway in the presence of an antagonist (AID 1259383; calls by dose curve; note: top concentration of the series differs between compounds; nearly all actives have a fitted effect of over 15% in size). The gist of the method:
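Using VM7Luc4E2 cells seeded 24hr before treatment, antagonist ICI-182,780 (10.0nM final) was added, followed by compounds at 15 concentrations. Plates incubated 22hr; ONE-Glo luminescence quantified reporter activity.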

Assay [19] can be described thus: qHTS assay to identify small molecule agonists of the androgen receptor (AR) signaling pathway in the presence of an antagonist - cell viability counter screen (AID 1259379).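 Note: MDA-kb2 human breast cancer cells carrying an MMTV luciferase reporter; series mostly up to about 92 µM; nearly all actives have a fitted effect of over 25% in size.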 The gist of the method:
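A CellTiter-Fluor read-out measured viability of MDA-kb2 reporter cells (MMTV promoter with AR and GR response elements). Treatment: nilutamide 3.0uM final with compounds at 15 concentrations, 16 hr, 37C, 0% CO2.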

Records with an inconclusive call do not appear. Calls of active or inactive are those of the source. Unless noted, calls come from the whole dose curve; as a rule, active = well fitted curve in the direction sought with a large enough effect in the repeat runs; inconclusive = weak or mixed curves; inactive = no such curve, though single readings can be large; an effect the other way counts as inactive or inconclusive.

Chain of Progesterone receptor (Homo sapiens) (P06401 whole entry, looked up): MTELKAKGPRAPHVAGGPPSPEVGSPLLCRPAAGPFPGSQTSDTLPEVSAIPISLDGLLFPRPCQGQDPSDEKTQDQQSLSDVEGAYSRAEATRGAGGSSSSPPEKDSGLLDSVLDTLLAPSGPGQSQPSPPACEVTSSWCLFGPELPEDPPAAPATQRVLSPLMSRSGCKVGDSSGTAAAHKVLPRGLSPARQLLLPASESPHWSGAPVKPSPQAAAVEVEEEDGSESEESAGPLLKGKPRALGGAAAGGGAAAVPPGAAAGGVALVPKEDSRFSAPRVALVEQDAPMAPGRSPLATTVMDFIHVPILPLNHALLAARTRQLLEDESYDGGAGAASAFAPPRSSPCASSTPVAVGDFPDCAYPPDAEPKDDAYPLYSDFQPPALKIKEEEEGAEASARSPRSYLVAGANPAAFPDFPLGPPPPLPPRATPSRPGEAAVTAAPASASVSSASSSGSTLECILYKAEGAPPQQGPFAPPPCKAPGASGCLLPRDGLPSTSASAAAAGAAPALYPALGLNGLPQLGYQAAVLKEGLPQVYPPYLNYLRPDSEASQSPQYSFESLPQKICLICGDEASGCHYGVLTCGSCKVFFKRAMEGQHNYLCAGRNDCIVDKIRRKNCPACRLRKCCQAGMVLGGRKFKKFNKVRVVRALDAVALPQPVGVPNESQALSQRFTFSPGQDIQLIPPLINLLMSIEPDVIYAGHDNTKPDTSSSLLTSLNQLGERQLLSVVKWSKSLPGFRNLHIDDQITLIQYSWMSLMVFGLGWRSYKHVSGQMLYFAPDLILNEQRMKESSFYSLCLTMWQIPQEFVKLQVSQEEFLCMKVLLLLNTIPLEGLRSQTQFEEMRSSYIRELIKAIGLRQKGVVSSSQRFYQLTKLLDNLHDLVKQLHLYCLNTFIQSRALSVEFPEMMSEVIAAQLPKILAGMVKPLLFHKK
Chain of Thyrotropin receptor (Homo sapiens) (P16473 whole entry, looked up): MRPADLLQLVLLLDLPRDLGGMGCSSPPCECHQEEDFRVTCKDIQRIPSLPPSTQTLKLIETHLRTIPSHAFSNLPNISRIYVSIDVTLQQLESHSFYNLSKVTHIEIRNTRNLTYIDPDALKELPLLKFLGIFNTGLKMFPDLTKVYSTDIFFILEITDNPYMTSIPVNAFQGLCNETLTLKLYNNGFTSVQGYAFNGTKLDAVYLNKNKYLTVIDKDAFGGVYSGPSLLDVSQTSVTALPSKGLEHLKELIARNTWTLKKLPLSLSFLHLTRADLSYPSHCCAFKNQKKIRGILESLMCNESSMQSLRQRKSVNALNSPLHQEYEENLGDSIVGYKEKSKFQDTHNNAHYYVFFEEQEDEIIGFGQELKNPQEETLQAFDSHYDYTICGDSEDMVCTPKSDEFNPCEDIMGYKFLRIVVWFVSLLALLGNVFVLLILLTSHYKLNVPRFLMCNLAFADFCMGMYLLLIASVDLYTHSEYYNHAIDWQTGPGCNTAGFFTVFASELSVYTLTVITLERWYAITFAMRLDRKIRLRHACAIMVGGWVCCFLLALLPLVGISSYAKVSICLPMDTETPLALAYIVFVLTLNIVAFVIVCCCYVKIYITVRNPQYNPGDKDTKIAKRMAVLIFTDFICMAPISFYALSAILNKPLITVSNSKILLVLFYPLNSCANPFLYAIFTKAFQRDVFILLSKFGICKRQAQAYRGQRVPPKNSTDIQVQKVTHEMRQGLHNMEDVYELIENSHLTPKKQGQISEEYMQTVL
Chain of Androgen receptor (Homo sapiens) (P10275 whole entry, looked up): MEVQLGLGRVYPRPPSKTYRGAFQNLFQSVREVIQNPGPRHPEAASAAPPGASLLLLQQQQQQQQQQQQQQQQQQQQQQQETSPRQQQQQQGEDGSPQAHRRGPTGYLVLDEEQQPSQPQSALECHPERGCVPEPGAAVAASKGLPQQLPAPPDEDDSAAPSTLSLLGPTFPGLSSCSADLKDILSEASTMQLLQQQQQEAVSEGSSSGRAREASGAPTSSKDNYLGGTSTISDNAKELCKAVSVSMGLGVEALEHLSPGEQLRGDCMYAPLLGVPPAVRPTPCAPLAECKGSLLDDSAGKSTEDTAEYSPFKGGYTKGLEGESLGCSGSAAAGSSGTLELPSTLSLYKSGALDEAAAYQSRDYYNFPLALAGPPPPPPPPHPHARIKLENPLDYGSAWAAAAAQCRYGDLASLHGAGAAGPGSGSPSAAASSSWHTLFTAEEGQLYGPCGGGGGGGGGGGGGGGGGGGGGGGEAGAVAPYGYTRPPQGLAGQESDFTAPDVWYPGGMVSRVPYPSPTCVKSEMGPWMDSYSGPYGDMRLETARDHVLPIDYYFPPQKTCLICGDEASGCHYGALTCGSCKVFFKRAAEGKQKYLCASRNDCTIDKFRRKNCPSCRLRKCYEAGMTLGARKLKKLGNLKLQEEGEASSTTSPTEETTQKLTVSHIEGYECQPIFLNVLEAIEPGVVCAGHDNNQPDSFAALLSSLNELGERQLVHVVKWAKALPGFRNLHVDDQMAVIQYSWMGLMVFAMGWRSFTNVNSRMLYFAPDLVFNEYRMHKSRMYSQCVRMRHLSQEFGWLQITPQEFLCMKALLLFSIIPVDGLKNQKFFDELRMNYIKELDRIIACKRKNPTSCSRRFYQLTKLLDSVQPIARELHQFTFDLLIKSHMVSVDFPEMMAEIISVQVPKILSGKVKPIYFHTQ
Chain of Thyrotropin-releasing hormone receptor (Homo sapiens) (P34981 whole entry, looked up): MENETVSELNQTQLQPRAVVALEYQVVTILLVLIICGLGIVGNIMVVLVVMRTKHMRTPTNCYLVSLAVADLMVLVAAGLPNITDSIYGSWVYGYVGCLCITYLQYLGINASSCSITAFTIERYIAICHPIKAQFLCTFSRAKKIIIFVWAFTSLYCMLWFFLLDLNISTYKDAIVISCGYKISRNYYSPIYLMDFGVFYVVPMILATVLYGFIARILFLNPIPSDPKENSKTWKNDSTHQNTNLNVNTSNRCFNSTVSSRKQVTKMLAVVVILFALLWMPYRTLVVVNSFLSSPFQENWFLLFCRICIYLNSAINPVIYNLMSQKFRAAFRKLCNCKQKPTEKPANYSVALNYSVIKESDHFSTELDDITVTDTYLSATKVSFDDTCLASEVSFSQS
Chain of Estrogen receptor (Homo sapiens) (P03372 whole entry, looked up): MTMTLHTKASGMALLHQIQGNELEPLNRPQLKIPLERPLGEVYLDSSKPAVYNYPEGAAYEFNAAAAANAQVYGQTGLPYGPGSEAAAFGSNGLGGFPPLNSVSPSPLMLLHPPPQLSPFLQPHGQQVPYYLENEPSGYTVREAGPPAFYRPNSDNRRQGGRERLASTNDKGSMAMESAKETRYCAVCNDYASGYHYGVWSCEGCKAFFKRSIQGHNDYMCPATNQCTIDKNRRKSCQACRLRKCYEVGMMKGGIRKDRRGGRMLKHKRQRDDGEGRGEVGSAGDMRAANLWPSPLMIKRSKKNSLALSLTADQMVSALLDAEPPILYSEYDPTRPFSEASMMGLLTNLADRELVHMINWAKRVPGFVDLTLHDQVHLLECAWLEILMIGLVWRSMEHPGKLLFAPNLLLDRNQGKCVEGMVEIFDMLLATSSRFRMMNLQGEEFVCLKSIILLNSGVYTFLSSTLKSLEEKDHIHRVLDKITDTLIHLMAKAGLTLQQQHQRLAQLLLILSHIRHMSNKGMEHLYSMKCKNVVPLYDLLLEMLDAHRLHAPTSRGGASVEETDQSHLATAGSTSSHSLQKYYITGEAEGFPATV
Chain of Estrogen receptor beta (Homo sapiens) (Q92731 whole entry, looked up, the tested form may be a part): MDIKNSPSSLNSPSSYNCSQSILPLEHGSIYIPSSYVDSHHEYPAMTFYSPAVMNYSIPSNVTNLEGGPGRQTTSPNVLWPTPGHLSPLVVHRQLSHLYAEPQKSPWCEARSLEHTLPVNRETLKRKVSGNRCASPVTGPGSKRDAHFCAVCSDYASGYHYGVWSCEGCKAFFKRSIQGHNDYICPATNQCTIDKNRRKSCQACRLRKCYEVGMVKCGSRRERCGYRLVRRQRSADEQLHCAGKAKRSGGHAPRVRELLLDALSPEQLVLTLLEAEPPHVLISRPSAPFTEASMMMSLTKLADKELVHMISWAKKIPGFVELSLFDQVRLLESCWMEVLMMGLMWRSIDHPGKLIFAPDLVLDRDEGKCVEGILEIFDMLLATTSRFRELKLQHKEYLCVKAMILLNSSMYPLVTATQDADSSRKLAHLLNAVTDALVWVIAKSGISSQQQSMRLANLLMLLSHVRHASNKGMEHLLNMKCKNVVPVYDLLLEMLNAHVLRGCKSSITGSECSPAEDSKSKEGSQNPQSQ

In the case of `COc1ccc(-c2ccccc2)cc1NNC(=O)OC(C)C`, the Potency result in assay [1], in assay [4], in assay [5], in [6] and in assay [8] was “inactive” in each case. For the same compound, the Potency in [2] is 63.7 µM (active); in assay [3] it was 35.8 µM (active). Moreover, in [7], the compound was called inactive.

Regarding `O=Cc1ccc(Cl)cc1Cl`, the Potency result in assay [9], in assay [2], in [3], in [10], in [11] and in assay [12] was “inactive” throughout. The Potency entry in assay [13], in [5], in [6] and in [8] was “inactive” in each case. For the same compound, the outcome in assay [7] was inactive.

For the compound `Cl/C=C\Cl`, the Potency entry in assay [9], in assay [3], in [10], in assay [15], in assay [11] and in assay [12] was “inactive” throughout. Further, the Potency entry in assay [16], in [17], in assay [13], in [5], in assay [6] and in assay [8] was “inactive” each time. For the same compound, the result in [14] and in assay [7] was inactive.

Turning to `COP(=O)(OC)O/C(=C/Cl)c1cc(Cl)c(Cl)cc1Cl`, the Potency was 57.5 µM (active) in [9] and 14.5 µM (active) in [16]. For the same compound, the Potency entry in assay [4], in [10], in assay [18], in [11], in assay [17] and in assay [13] was “inactive” in each case. For the same compound, the Potency result in assay [5], in assay [6] and in [8] was “inactive” throughout. In addition, the outcome in assay [14] and in assay [7] was inactive.

Regarding `CCOS(C)(=O)=O`, the Potency entry in [9], in assay [19], in assay [3], in assay [10], in assay [15] and in [11] was “inactive” throughout. The Potency result in assay [12], in assay [16], in assay [17], in assay [13], in assay [5] and in assay [6] was “inactive” in each case. Further, the result in assay [14] and in assay [7] was inactive.

As to `S=C=NCc1ccccc1`, the Potency result in assay [9], in [1], in [4], in assay [10], in assay [15] and in assay [11] was “inactive” throughout. Also, the Potency entry in assay [13], in assay [5], in assay [6] and in assay [8] was “inactive” each time. In assay [2], the Potency is 49.1 µM (active). For the same compound, the outcome in assay [14] and in assay [7] was inactive.

With `ClP(Cl)(Cl)(Cl)Cl`, the Potency entry in assay [9], in [19], in assay [3], in assay [10], in assay [18] and in assay [11] was “inactive” in each case. Also, the Potency result in assay [12], in assay [16], in [17], in [13], in assay [5] and in assay [6] was “inactive” in each case. Besides, the Potency entry in assay [8] was “inactive”. In addition, the compound was called inactive in assay [14] and in [7].

As to `CS/C(C)=N/OC(=O)N(C)SN(C)C(=O)O/N=C(\C)SC`, the Potency entry in assay [1], in assay [4], in [10], in assay [18], in assay [11] and in assay [12] was “inactive” in each case. Besides, the Potency result in assay [16], in assay [17], in [13], in assay [5] and in assay [6] was “inactive” in each case. Further, the compound was called inactive in [14] and in [7].

For `CC1Sc2c(C(=O)O)c(=O)c3cc(F)c(N4CCNCC4)cc3n21` (centres undefined), the Potency entry in assay [9], in assay [1], in [19], in [3], in assay [4] and in assay [10] was “inactive” throughout. The Potency entry in assay [18], in [15], in assay [11], in assay [12], in [16] and in [17] was “inactive” each time. Moreover, the Potency entry in [13], in assay [5], in assay [6] and in [8] was “inactive” each time. Besides, the outcome in assay [14] and in [7] was inactive.
